Bioassay records (PubChem BioAssay)
ATXN viability: viability counter-screen for ATXN expression inhibitors. S2 cells (HEK-293 line with an ATXN2-luciferase reporter) viability, CellTiter-Fluor protease fluorescence, 24 h. Potency, µM (doses to about 56.7 µM), hits mostly cytotoxic. hit rate 0.49% among 400,000; further: nearly all actives have a fitted effect of over 40% in size
HT1080 IDH1KD tx: toxicity to HT-1080 IDH1 knockdown cells (counter line); hit rate 2% among 360,000; HT-1080 IDH1 knockdown viability, ATP luminescence, 48 h; Potency, µM (series often up to 46.1 µM), for the others: at the top dose activity, negative = toxicity, most hits filed as cytotoxic; AID 686971;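 further: 0% = DMSO wells and -100% = cell-free medium wells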
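CellTiter-Glo luminescence after 48 h compound exposure at 37 degrees C of IDH1-knockdown HT-1080 cells in 5% FBS RPMI. %Activity scaled between DMSO wells and cell-free media wells, with curves fitted and assigned curve classes.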
HepG2 tox: counter-screen for TGF-b inhibitors: cytotoxicity in HepG2 cells. hit rate 0.76% among 410,000. HepG2 CAGA-GFP viability, ATP luminescence, 18 h. Potency, µM (highest dose often 46.1 µM), without a hit: at the highest dose activity change, negative = cytotoxicity, hits mostly cytotoxic
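HepG2 CAGA-GFP cells (1000/well, DMEM with 1% FBS) received compound, then TGF-beta at 500 pg/mL final, and were incubated 18 hours at 37 degrees C. Viability was read by CellTiter-Glo luminescence. Media-only wells were set as complete cell-killing and DMSO as no toxicity.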
ATXN2 expr inh: reduces ATXN2 reporter expression in HEK-293 cells. Potency, µM (series often up to 57 µM), without a hit: top-dose activity change, negative = inhibition, most hits filed as inhibitors. AID 1745845. hit rate 0.72% among 360,000. HEK-293 ATXN2-luciferase reporter, luminescence, 24 h; further: on the % scale 0 is the no-effect control and ±100 the full control effect; nearly all actives have a fitted effect of over 55% in size
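qHTS (up to 57 uM final) was run with 24 h compound exposure of reporter cells at 37 °C. Each well was multiplexed: SteadyGlo luminescence measured ATXN2-luciferase expression after a fluorogenic Gly-Phe-AFC viability readout (25 uM final).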
TGFb SMAD3 inh: inhibitors of TGF-b signaling | hit rate 1.2% among 410,000 | Potency, µM (top dose mostly 46.1 µM), for the others: at the top dose activity, negative = inhibition, actives largely listed as inhibitors | HepG2 CAGA-GFP TGF-b/SMAD3 reporter, GFP fluorescence, 18 h; TGF-beta stimulated, 500 pg/mL final; further: on the % scale 0 is the no-effect control and ±100 the full control effect; nearly all actives have a fitted effect of over 65% in size
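First, reporter cells (HEPG2 CAGA-GFP) rested 2 h at 37 degrees C. Next, compounds were pinned in and TGF-beta added to 500 pg/mL final. After 18 h, GFP was imaged per cell and summed per well.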
HT1080-NT tox: kills 2HG-producing HT-1080-NT fibrosarcoma cells | Potency, µM (titrated, usually from 46.1 µM), inactives show at the top dose activity, negative = less viability, actives largely listed as cytotoxic | hit rate 1.6% among 360,000 | AID 686970 | HT-1080-NT fibrosarcoma viability, CellTiter-Glo ATP luminescence, 48 h;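 further: NT is the 2HG producing partner of a matched IDH1 knockdown line; 0% = DMSO-treated cells and -100% = media-only wells without cells; nearly all actives have a fitted effect of over 55% in size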
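Viability of the 2HG-overproducing fibrosarcoma line after 48 hours of compound exposure at 37 degrees C was determined by luminescence with CellTiter-Glo, and concentration-effect curves were then fitted and categorized.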
* hit, by the source's call; i = inactive; u = inconclusive; x = no result shown. Shown are actives, neighbours in structure and some others; about 3.9% of the full set was active somewhere. The call rests on the fitted dose curve; in most records, active means well fitted curve in the direction sought with a large enough effect; inconclusive means small, poorly fitted or top-dose-only effect, or another doubt; inactive means no such curve, though single readings can be large; an effect the other way counts as inactive or inconclusive. Potency means the concentration at half of the fitted maximal effect.

SMILES	ATXN viability	HT1080 IDH1KD tx	HepG2 tox	ATXN2 expr inh	TGFb SMAD3 inh	HT1080-NT tox
COc1ccc(NC(=O)c2cc(-c3ccc4c(c3)OCO4)on2)c(OC)c1	i	x	2%	5%	13%	x
CN1CCN(C2Cc3cc(Cl)ccc3Sc3cc(F)ccc32)CC1 (stereo unspecified)	u	u	-99%	u	u	u
CCOC(=O)/C=c1/s/c(=C/c2ccc3cc(OC)ccc3c2)c(=O)n1CC(=O)NCC1CCCO1 (stereo unspecified)	i	13%	15%	3%	6%	5%
Cc1ccc(Cc2c(-c3ccco3)nc3c4ccccc4ccn23)cc1	u	21µM*	-47%	62%	u	23µM*
O=c1nc(N/N=C/c2ccccn2)cn[nH]1	i	u	-13%	6.3µM*	6%	u
Cc1cc(Nc2cnc3ccccc3n2)n(-c2ccccc2)n1	i	-20%	-23%	-11%	u	u
CCN(CC)c1ccc(/C=C2/SC(=O)N(C(C)C)C2=O)o1	u	u	-111%	-19%	142%	13µM*
Cc1cccc(-c2nc(S(=O)(=O)c3ccc(Cl)cc3)c(N3CCCCCC3)o2)c1	u	x	0%	2%	-5%	x
CCCCNCC(O)(c1ccc(Cl)cc1)c1ccc(Cl)cc1	u	18µM*	-4%	u	-9%	u
Brc1ccc2c(c1)OCCOCCOc1cc(Br)ccc1OCCOCCOCCO2	u	18µM*	-41%	16µM*	u	u
Cc1ccc2cccnc2c1NC(=S)NC(=O)c1ccccc1	i	u	5%	1%	-31%	11µM*
CCC(=O)N1CCc2cc(Br)cc(S(=O)(=O)N3CCN(c4cc(C)ccc4C)CC3)c21	i	x	1%	12%	-7%	x
Cc1nn(C(C)C(=O)Nc2ccccc2C(F)(F)F)c(=O)c2c1sc1ccccc12 (stereo unspecified)	x	x	-10%	x	19%	x
Cc1ccc2cccc(OC(=O)/C=C\c3ccccc3)c2n1	u	18%	-64%	-16%	u	12%
COc1ccccc1/C=C/C(=O)Oc1cccc2cccnc12	u	0%	10µM*	x	7.9µM*	0%
Cn1c(=O)[nH]c(=O)c2c1nc(Br)n2Cc1cccc(Br)c1	i	4.6µM*	1%	-15%	-11%	6.5µM*
O=C(/C=C/c1ccccc1)Nc1ncn[nH]1	u	7.9µM*	-31%	u	10µM*	11µM*
Cc1cc(C)c2nc(C(F)(F)F)nc(NCCCN3CCOCC3)c2c1	i	16µM*	-46%	-23%	3%	18µM*
CCc1ccc(C(=O)NNc2ccc(Cl)cc2)cc1	i	6.5µM*	-32%	x	1%	u
CCOC(=O)CCCCCC(=O)Nc1ccc2c(c1)CC(=O)N([C@H](C)CO)C[C@@H](C)[C@H](CN(C)Cc1ccc3c(c1)OCO3)O2	i	6%	-3%	3%	-9%	3%
CC(C)C[C@@H](CN1CCC[C@@H]1CN1C(=O)C(=O)NC[C@@H]1Cc1ccccc1)N1C[C@H](Cc2ccccc2)N(CC2CCCCC2)C(=O)C1=O	22µM*	-30%	x	u	x	-23%
COc1ccc(OC)c(CNS(=O)(=O)c2ccc3c(c2)CCCN3C(C)=O)c1	i	x	-20%	5%	-13%	x
c1ccc2c(c1)C1=NCCN1c1ccccc1-2	i	16µM*	-24%	x	10µM*	u
Oc1ccc(/C(Cc2ccccn2)=N\Nc2ccccc2)c(O)c1	i	9.2µM*	-1%	x	u	u
